# IL1B secr inh – inflammasome signaling inhibition, IL-1 beta readout; THP-1 LPS/ATP IL-1B secretion, AlphaLISA, 16 h; active compounds read low; activity change, % at 57.5 µM; hit rate 4.7% among 360,000; in the data active = activity change below about -50%; inconclusive = mostly about -30% to -49%
#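 THP-1 cells pretreated 1 hr with compounds (up to 57.5 uM final), then stimulated with LPS (250 ng/mL final) plus ATP (1.25 mM final); secreted IL-1B measured by AlphaLISA after 16 hr, decreased signal indicating inhibition.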
# TDP1 cell noCPT – qHTS for Inhibitors of human tyrosyl-DNA phosphodiesterase 1 (TDP1): qHTS in cells in absence of CPT; hit rate 15% among 420,000; DT40 Tdp1-/- hTDP1 cells, no CPT, ATP luminescence, 48 h; Potency, µM (series often up to 46.2 µM), without a hit: at the top dose activity change, negative = growth inhibition, actives largely listed as inhibitors; also: potency is read from the fitted curve at half-maximal effect; nearly all actives have a fitted effect of over 55% in size
#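 Camptothecin absent (DMSO only). Human TDP1-complemented DT40 knockout cells, 400 cells/well, 37 °C for minimum 48 hr; ATP measured via CellTiter-Glo, 30 min dark incubation, luminescence.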
# TDP1 cell CPT – growth inhibition of DT40 Tdp1-/-;hTDP1 cells with camptothecin (screen for TDP1 inhibitors); Potency, µM (top dose mostly 46.2 µM), inactives show at the top dose activity change, negative = growth inhibition, hits mostly inhibitors; hit rate 12% among 420,000; chicken DT40 Tdp1-/-;hTDP1 cells + 20 nM CPT, ATP luminescence, 48 h; also: potency is read from the fitted curve at half-maximal effect; nearly all actives have a fitted effect of over 55% in size
#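 Cell growth measured by CellTiter-Glo luminescence after a minimum 48 h, 37 C compound exposure with 20 nM CPT in Tdp1-knockout DT40 cells stably expressing hTDP1, seeded 400/well; qHTS titration format.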
# ALOX12 inh – inhibitors of human 12S-lipoxygenase ALOX12; P18054; purified 12hLO, xylenol orange hydroperoxide absorbance; Potency, µM (series often up to 108 µM), inactives show top-dose activity change, negative = inhibition, actives largely listed as inhibitors; hit rate 1.1% among 580,000; also: potency is read from the fitted curve at half-maximal effect
# Target sequence (P18054 whole entry, looked up): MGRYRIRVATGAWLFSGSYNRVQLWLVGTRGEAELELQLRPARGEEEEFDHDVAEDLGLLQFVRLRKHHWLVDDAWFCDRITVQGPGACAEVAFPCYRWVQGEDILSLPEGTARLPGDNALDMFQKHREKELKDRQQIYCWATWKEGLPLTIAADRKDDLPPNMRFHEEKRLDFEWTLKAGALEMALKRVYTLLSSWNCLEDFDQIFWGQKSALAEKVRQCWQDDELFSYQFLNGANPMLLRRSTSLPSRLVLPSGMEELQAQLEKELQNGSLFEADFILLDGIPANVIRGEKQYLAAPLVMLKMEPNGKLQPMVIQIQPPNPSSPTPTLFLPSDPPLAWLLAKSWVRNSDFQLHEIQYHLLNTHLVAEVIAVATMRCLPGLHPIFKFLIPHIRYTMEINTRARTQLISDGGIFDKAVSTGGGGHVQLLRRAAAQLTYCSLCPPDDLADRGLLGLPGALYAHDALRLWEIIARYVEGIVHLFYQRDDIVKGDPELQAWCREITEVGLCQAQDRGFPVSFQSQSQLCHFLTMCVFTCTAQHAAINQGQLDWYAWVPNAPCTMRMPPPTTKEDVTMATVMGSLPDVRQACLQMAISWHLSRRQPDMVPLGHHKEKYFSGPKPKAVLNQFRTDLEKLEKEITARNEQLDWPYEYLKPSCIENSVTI
#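 Purified human 12hLO (150 nM final) in 25 mM Hepes, 0.01% Triton X-100, pH 7.0 was preincubated 15 min at room temperature with compound. Then 40 uM arachidonic acid was added, 30 min. Hydroperoxide was read by Fe-XO absorbance ratio 573/405 nm.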
# HT1080 IDH1KD tx – HT-1080 IDH1 knockdown cell toxicity (counter line). HT-1080 IDH1 knockdown viability, ATP luminescence, 48 h. Potency, µM (doses to about 46.1 µM), for inactives: at the highest dose activity, negative = toxicity, most hits filed as cytotoxic. hit rate 2% among 360,000;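 also: potency is read from the fitted curve at half-maximal effect; 0% = DMSO wells and -100% = cell-free medium wells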
#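 Using the IDH1-knockdown HT-1080 line run in the same batch and compound series as the NT line, viability after 48 h at 37 °C was determined by CellTiter-Glo luminescence and expressed as % activity.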
# HT1080-NT tox – kills 2HG-producing HT-1080-NT fibrosarcoma cells. AID 686970. hit rate 1.6% among 360,000. HT-1080-NT fibrosarcoma viability, CellTiter-Glo ATP luminescence, 48 h. Potency, µM (series often up to 46.1 µM), for the others: at the top dose activity, negative = less viability, hits mostly cytotoxic;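 also: NT is the 2HG producing partner of a matched IDH1 knockdown line; potency is read from the fitted curve at half-maximal effect; 0% = DMSO-treated cells and -100% = media-only wells without cells; nearly all actives have a fitted effect of over 55% in size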
#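 Luminescent CellTiter-Glo readout after 48 hours of compound exposure at 37 degrees C defined viability of HT-1080-NT cells. Activity was normalized to DMSO wells and cell-free media wells; concentration-response curves were fitted and assigned curve classes.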
# * = called active by the depositor; ? = inconclusive; nt = no result given; ! = not active in a repeat; [ ] = remark or other dose. Shown is part of a subset that was picked to be rich in hits. Unless noted, calls follow the shape of the dose curve; as a rule, active = well fitted curve in the direction sought with a large enough effect; inconclusive = small, poorly fitted or top-dose-only effect, or another doubt; inactive = no such curve, though single readings can be large; an effect the other way counts as inactive or inconclusive. Unless noted, % is scaled to controls: 0 for no effect and ±100 for the full control effect.
SMILES,IL1B secr inh,TDP1 cell noCPT,TDP1 cell CPT,ALOX12 inh,HT1080 IDH1KD tx,HT1080-NT tox
CN1CCN(C(=O)CCN2C(=O)/C(=C/c3ccc(F)cc3)SC2=S)CC1,-102*,18µM*,?,-17%,-10%,-7%
CC(C)Cn1c(N)c(C(=O)COC(=O)c2ccccc2F)c(=O)n(C)c1=O,15,?,?,-2%,-17%,-8%
COc1ccc(C(=O)NC(C)CCc2ccccc2)cc1 (stereo not given),-1,-10%,-6%,23%,14%,10%
N/C(=N\c1nc2c(c(=O)[nH]1)CCCC2)Nc1ccccc1Sc1ccccc1,29,20µM*,11µM*,3%,8%,12%
O=C(Nc1cccc(OC(F)(F)F)c1)C1Cc2c(-c3ccc4c(c3)OCO4)ccnc2O1 (stereo not given),-5,21µM*,16µM*,-29%,23µM*,?
COc1ccc(Cn2c(CCC(=O)Nc3ccc(C)c(C)c3)nc3cccnc32)cc1,?,21µM*,13µM*!,3%,-23%,-18%
CCC(C(=O)NC(C)C)c1ccccc1 (stereo not given),nt,nt,nt,2%,nt,nt
COc1ccc(CNC(=O)C(C)N2C(=O)NC(c3ccccc3)(c3ccccc3)C2=O)cc1 (stereo not given),?,2%,-12%,37%,0%,-10%
CC(C)(C)c1ccc(-n2ncc3c2CCCC3NC(=O)CCn2cncn2)cc1 (stereo not given),9,?,?,59%,-13%,-5%
O=c1c(-c2ccc(F)cc2)nc2cncnc2n1Cc1ccc(F)cc1,nt,-4%,-8%,0%,nt,nt
O=C(NNC(=O)c1cc2cc(Br)ccc2oc1=O)c1ccc(O)cc1O,97,9.2µM*,5.2µM*,-2%,1.8µM*,?
O=C(Cc1noc(C(=O)NC2CC2)n1)Nc1cccc2ncccc12,nt,nt,nt,28%,nt,nt
C/C(=N\Nc1nc(C)cc(-c2ccccc2)n1)c1ccc(O)cc1,-74*,4.6µM*,7.3µM*,9%,-14%,10µM*
CCN(CC)Cc1ccc(CNC(=O)c2nccnc2N)cc1,nt,nt,nt,2%,nt,nt
Cc1cccc(N2CCN(C(=O)c3cn(C4CCCCC4)c(=O)c4c3c3ccccc3n4C)CC2)c1C,nt,16µM*,?,-24%,nt,nt
CC(C)c1nc2ccccc2n1CCNC(=O)Cn1nc2c(cc1=O)CCCCC2,nt,nt,nt,46%,nt,nt
Cc1[nH]c2ccccc2c1C(=O)c1cc(Cc2ccccc2)sc1N,-51*,16µM*,?,?,?,?
O=C(c1cc(F)ccc1Cl)N1C[C@@H](CO)[C@H](c2ccccn2)C1,nt,nt,nt,1%,nt,nt
Cc1ccc(C(=O)N/C(=C/c2ccccc2F)C(=O)NCCCn2ccnc2)cc1,-24,17%,?,-1%,4%,5%
CC1=C(C(=O)NCC2Cn3cccc3C(=O)N2Cc2ccccc2)C2(CCCCC2)OC1=O (stereo not given),nt,nt,nt,-2%,nt,nt
c1ccc(Nc2nc(CSc3nnnn3C3CCCC3)cs2)cc1,nt,nt,nt,-14%,nt,nt
C=CCC[C@@H](Cc1ccc(F)cc1)C(=O)OC[C@H](Cc1c[nH]c2ccccc12)NC(=O)[C@@H](CC=C)CC(=O)N[C@@H](CO)Cc1ccccc1,-3,?,21µM*,-17%,-1%,-2%
Cc1ccsc1C(=O)N1CCC(n2cc(-c3nc(-c4ccccc4)no3)nn2)CC1,nt,nt,nt,19%,nt,nt
Cc1nc2cnc(N(C)C)nc2n(Cc2cccs2)c1=O,nt,-29%,-14%,0%,nt,nt
Cc1ccccc1C(=O)NC1CCCCC1C (stereo not given),nt,nt,nt,44%,nt,nt
SMILES,IL1B secr inh,TDP1 cell noCPT,TDP1 cell CPT,ALOX12 inh,HT1080 IDH1KD tx,HT1080-NT tox
COc1cccc(CCNC(=O)c2c(O)nc3c(C)cccn3c2=O)c1,nt,?,18µM*,-12%,nt,nt
COc1ccc(C(CNC(=O)COc2ccccc2C)N2CCOCC2)cc1 (stereo not given),0,16µM*,21µM*,1%,12%,1%
CN(C)c1ncc2ncc(=O)n(CCc3ccccc3)c2n1,nt,26µM*,21µM*,0%,nt,nt
COc1ccc(N2CCN(C(=O)c3ccc(C)c(NC(=O)c4nsc5ccccc45)c3)CC2)cc1,nt,?,26µM*,?,nt,nt
CCN1CC(CN(C)Cc2nc(-c3cccs3)no2)CC1=O (stereo not given),18,-9%,-5%,-1%,6%,6%
COc1cccc(NC(=S)NNC(=O)c2c([N+](=O)[O-])c(C)nn2C)c1,-10,?,?,19%,7.9µM*,?
Cc1cccc(C)c1Nc1c(-c2ccc(O)cc2)nc2sccn12,nt,7.3µM*,6.5µM*,20µM*,nt,nt
COc1ccc(N(CC(=O)NCCSc2ccccn2)S(=O)(=O)c2ccccc2)cc1Cl,-7,?,16µM*,278%,-12%,-3%
Cc1ccccc1NC1=C(Cl)C(=O)OC1OC(=O)c1ccccc1C (stereo not given),-83*,?,?,-16%,?,-18%
CC(C)(C)CC(=O)N(Cc1cccc(Br)c1)C1CC1,nt,nt,nt,57%,nt,nt
COc1ccc(C(=O)NC23CC4CC(CC(C4)C2)C3)cc1OC,-3,-12%,-27%,-3%,-2%,1%
CC(C)CC(=O)Nc1ccc(S(=O)(=O)NCc2ccco2)cc1,56,?,-15%,0%,0%,-9%
O=C(Nc1ccc(OC(F)F)cc1)c1cc(=O)[nH]c2ccccc12,nt,nt,nt,60%,nt,nt
Cc1nn(-c2ccccc2)c2sc(C(=O)O)cc12,23,-5%,-19%,0%,-4%,-16%
COc1ccc(C2=CC(=O)C[C@H](c3ccc(F)cc3)C2)cc1F,0,?,21µM*,1%,-5%,-8%
CCOc1ccccc1NC(=O)CSc1nccn1-c1cccc(C)c1,nt,18µM*,21µM*,-23%,nt,nt
COc1ccc(-c2[nH]c(-c3ccc(F)cc3)nc2SCC(=O)NC2CCCC2)cc1,-14,?,?,-1%,-29%,-17%
COc1ccc(-c2nn3c(-c4ccc(F)cc4)nnc3s2)cc1,?,?,-28%,7%,8%,10%
NC(=S)NN=Cc1cc(-c2cccc(N)c2)ccn1,134,4.1µM*,3.7µM*,0%,?,-15%
CC(C)n1c(N2CCN(CC(=O)NCc3cccs3)CC2)nc2ccccc21,-9,?,?,1%,8%,3%

# Screening data as filed in PubChem.
